In general, AC50 refers to the concentration giving half of the maximal activity seen.

This note sets out measurements from PubChem BioAssay (EPA / NIEHS).

Where “and” joins values, the source holds several entries; their conditions need not be identical. Equal entries are not always repeated. Inconclusive results are not listed. The source holds several records for some structures; these can differ, active in one and inactive in another. Calls of active or inactive are those of the source. The calls were made as follows: active = hit-call score of the fitted dose curve at least 0.9, where 1 is the maximum; inconclusive = response in the unintended direction; inactive = score below 0.9.

Read-out in experiment [1]: xenobiotic metabolism (CYP1A2), CYP1A2 (gene 1544)
Nature of the experiment: CLD_CYP1A2_6hr: CellzDirect (CLD) Gene Expression Assay for xenobiotic metabolism (CYP1A2) at 6 hours (AID 2283663).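 As to AC50: potency is for induction meaning a rise in mRNA above DMSO.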 A digest of the protocol: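 Primary human hepatocytes from two donor preparations, dosed daily with multiple concentrations in 0.2% DMSO and harvested at 6 h. CYP1A2 mRNA induction measured by chemiluminescent qNPA, gain of signal fitted against DMSO; cytotoxicity flagged morphologically.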

Read-out in experiment [2]: xenobiotic metabolism (CYP1A1), CYP1A1 (gene 1543)
Nature of the experiment: CLD_CYP1A1_6hr: CellzDirect (CLD) Gene Expression Assay for xenobiotic metabolism (CYP1A1) at 6 hours (AID 2283661).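 As to AC50: potency for transcript induction above DMSO vehicle baseline.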 The method in brief:
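Primary human hepatocytes from two donors, compound versus 0.2% DMSO vehicle. CYP1A1 mRNA measured 6 h after dosing by quantitative nuclease protection assay with chemiluminescent read-out; induction fitted relative to DMSO, cytotoxicity flagged by microscopy.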

Read-out in experiment [3]: xenobiotic metabolism (CYP2C9), CYP2C9 (gene 1559)
Nature of the experiment: CLD_CYP2C9_6hr: CellzDirect (CLD) Gene Expression Assay for xenobiotic metabolism (CYP2C9) at 6 hours (AID 2283664). The method in brief:
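Primary human hepatocytes dosed daily with test chemicals at multiple concentrations; harvested at 6 h. CYP2C9 mRNA induction measured by qNPA chemiluminescence. Gain of signal fitted against 0.2% DMSO vehicle; cytotoxicity annotated from phase-contrast morphology.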

Experiment [4] in a line: Tanguay_ZF_120hpf_TR_legacy: (Legacy) Oregon State University Tanguay Lab 120 Hour Post-fertilization zebrafish Assay for Touch Response (AID 2283667). A digest of the protocol: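 Tropical 5D wild-type zebrafish embryos statically exposed to 120 hpf at 28°C, sealed and dark-covered, 0.64% DMSO final; touch response scored as present/absent by brightfield microscopy at 120 hpf. Trimethyltin chloride 5 uM positive control; dead embryos not scored.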

Read-out in experiment [5]: organic anion transporter (SLCO1B1), SLCO1B1 (gene 10599)
The experiment in a line: CLD_SLCO1B1_6hr: CellzDirect (CLD) Gene Expression Assay for organic anion transporter (SLCO1B1) at 6 hours (AID 2283668).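 Also: active means mRNA induction above DMSO baseline.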 The method in brief:
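Primary human hepatocytes dosed daily with test chemicals (multiple concentrations) in 0.2% DMSO vehicle; harvested at 6 h. SLCO1B1 mRNA quantified by qNPA chemiluminescence, fitted as gain-of-signal versus DMSO; cytotoxicity from phase-contrast morphology flagged alongside.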

Read-out in experiment [6]: Broad substrate specificity ATP-binding cassette transporter ABCG2 (Homo sapiens) (UniProt Q9UNQ0)
Nature of the experiment: CLD_ABCG2_6hr: CellzDirect (CLD) Gene Expression Assay for ABC Transporter (ABCG2) at 6 hours (AID 2283660). A digest of the protocol:
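Primary human hepatocytes dosed daily with chemicals at multiple concentrations (0.2% DMSO vehicle), harvested 6 h after dosing. ABCG2 mRNA induction read by quantitative nuclease protection assay (qNPA) chemiluminescence; gain of signal fitted against DMSO baseline.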

For experiment [7], the system named is Thyroperoxidase (TPO), gene 54314. The experiment in a line: CCTE_Simmons_AUR_rTPO: CCTE's Amplex UltraRed Assay for Thyroperoxidase (TPO) Inhibition, Simmons Lab (AID 2283662).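 As to AC50: potency for loss of signal meaning inhibition of peroxidase activity.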 A digest of the protocol:
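Rat thyroid microsomes (5 ug protein) with 25 uM Amplex UltraRed and 300 uM H2O2 in 200 mM phosphate buffer, 30 min at 37C in dark; fluorescence 544/590 nm. Eight concentrations, 5 nM–87.5 uM final, 0.5% DMSO, triplicate biological replicates.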

Experiment [8] in a line: CCTE_Simmons_CellTiterGLO_HEK293T: Viability Assessment in CCTE's Assays for Thyroperoxidase (TPO) Inhibition, Simmons Lab (AID 2283665).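 As to AC50: cells exposed to compound for 24 h before readout; actives reduce ATP signal below DMSO vehicle meaning cytotoxicity.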 The method in brief:
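HEK293T cells in DMEM with 1% FBS were dosed with 8 concentrations (5 nM–87.5 uM final, 0.5% DMSO) for 24 hr at 37C; ATP content was read by CellTiter-Glo luminescence, loss-of-signal versus DMSO, three biological replicates.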
A general note: Cellular ATP, detected with luciferase, serves as a proxy for viable cell number.

Broad substrate specificity ATP-binding cassette transporter ABCG2 (Homo sapiens), sequence (Q9UNQ0 whole entry, looked up): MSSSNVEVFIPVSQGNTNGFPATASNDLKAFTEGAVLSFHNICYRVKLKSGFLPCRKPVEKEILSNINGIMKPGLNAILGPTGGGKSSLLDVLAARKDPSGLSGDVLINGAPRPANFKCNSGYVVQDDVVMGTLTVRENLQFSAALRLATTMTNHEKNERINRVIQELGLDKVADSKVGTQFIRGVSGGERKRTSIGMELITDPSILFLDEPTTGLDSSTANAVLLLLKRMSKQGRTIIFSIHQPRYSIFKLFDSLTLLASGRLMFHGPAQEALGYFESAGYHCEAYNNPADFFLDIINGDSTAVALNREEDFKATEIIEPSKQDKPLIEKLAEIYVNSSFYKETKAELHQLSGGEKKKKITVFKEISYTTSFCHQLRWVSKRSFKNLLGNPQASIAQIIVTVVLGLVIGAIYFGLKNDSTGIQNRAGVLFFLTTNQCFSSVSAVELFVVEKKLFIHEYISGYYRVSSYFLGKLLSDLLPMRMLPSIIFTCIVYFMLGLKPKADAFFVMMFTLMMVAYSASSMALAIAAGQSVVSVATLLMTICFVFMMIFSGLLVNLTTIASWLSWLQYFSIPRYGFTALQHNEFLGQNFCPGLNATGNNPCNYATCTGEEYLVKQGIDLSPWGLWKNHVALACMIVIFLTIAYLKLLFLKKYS

Take `COC(=O)c1ccccc1C(=O)OC`: the outcome in experiment [1] was inactive.

Take `Fc1ccc(Oc2ccnc3cc(Cl)cc(Cl)c23)cc1`: the AC50 in experiment [1] is 5.01 µM (active).

As for `CCNc1nc(Cl)nc(NCC)n1`, the half-maximal activity concentration (AC50) in experiment [2] is 4.72 µM (active). Moreover, the compound was called inactive in experiment [3], in experiment [4] and in experiment [5].

Regarding `O=C(O)COc1nc(Cl)c(Cl)cc1Cl`, the compound was classed as inactive in experiment [6], in experiment [3] and in experiment [4].

As for `CC1=C(C(=O)Nc2ccccc2)SCCO1`, the half-maximal activity concentration (AC50) in experiment [2] is 11.1 µM (active); in experiment [7], 5.33 µM (active). The outcome in experiment [4] was inactive.

`CNC(=O)ON=CC(C)(C)SC`: the figures for the AC50 in experiment [2] and in experiment [4] were 0.000972 µM (active) and 21 µM (active), respectively. The call in experiment [1] and in experiment [3] was inactive.

With `CC(C)C1(C)N=C(c2nc3ccccc3cc2C(=O)O)NC1=O` (centres undefined), the result in experiment [2], in experiment [3], in experiment [4] and in experiment [5] was inactive.

In the case of `COc1ccc(C(c2ccc(OC)cc2)C(Cl)(Cl)Cl)cc1`, the AC50 in experiment [2] is 15.8 µM (active). Moreover, the compound was classed as inactive in experiment [4].

As for `CCCCOC(=O)c1ccccc1C(=O)OCCCC`, in experiment [2], the AC50 is 3.36 µM (active) and 5.18 µM (active). Moreover, the compound was called inactive in experiment [3], in experiment [4] and in experiment [5].

For the compound `CCON=C(CC)C1=C(O)CC(c2c(C)cc(C)cc2C)CC1=O` (centres undefined), the outcome in experiment [6], in experiment [2], in experiment [4] and in experiment [5] was inactive.

For `CCOc1cc(Oc2ccc(C(F)(F)F)cc2Cl)ccc1[N+](=O)[O-]`, the compound was called inactive in experiment [6], in experiment [4] and in experiment [5].

Regarding `N#Cc1nn(-c2c(Cl)cc(C(F)(F)F)cc2Cl)c(N)c1S(=O)C(F)(F)F` (centres undefined), the compound was classed as inactive in experiment [6] and in experiment [4].

As for `CCCCC(CC)COC(=O)c1ccccc1C(=O)OCC(CC)CCCC` (centres undefined), the compound was classed as inactive in experiment [2], in experiment [3], in experiment [4] and in experiment [5].

As for `CC(Oc1ccc(Cl)cc1Cl)C(=O)O` (centres undefined), in experiment [2], the outcome was inactive.

On to `CN(C)C(=S)SSC(=S)N(C)C`, for which the compound was called inactive in experiment [6], in experiment [7] and in experiment [5]. Also, the AC50 was 40.2 µM (active) in experiment [8] and 3.26 µM (active) in experiment [4].

Consider `CCc1nn(C)c(C(=O)NCc2ccc(C(C)(C)C)cc2)c1Cl`, for which the call in experiment [6], in experiment [4] and in experiment [5] was inactive. Further, in experiment [2], the AC50 was 6.51 µM (active).

Take `O=C(O)c1nc(Cl)ccc1Cl`: the AC50 in experiment [2] is 4.04 µM (active). In addition, the compound was classed as inactive in experiment [2], in experiment [7], in experiment [3], in experiment [4] and in experiment [5].

As to `Oc1ccccc1-c1ccccc1`, the call in experiment [6], in experiment [3], in experiment [4] and in experiment [5] was inactive. The figures for the AC50 in experiment [7] and in experiment [8] were 35.2 µM (active) and 97.1 µM (active), respectively.

Consider `CON(C)C(=O)Nc1ccc(Cl)c(Cl)c1`, for which the half-maximal activity concentration (AC50) in experiment [2] is 0.762 µM (active); in experiment [7] it was 35 µM (active). For the same compound, the compound was classed as inactive in experiment [8] and in experiment [4].

As to `CCOC(=O)C(Cl)Cc1cc(-n2nc(C)n(C(F)F)c2=O)c(F)cc1Cl` (centres undefined), the concentration at half-maximal activity (AC50) was 0.375 µM (active) in experiment [2] and 17 µM (active) in experiment [4]. Further, in experiment [3], the compound was called inactive.

As for `CC(C)(C)c1ccc(CSc2cnn(C(C)(C)C)c(=O)c2Cl)cc1`, the compound was classed as inactive in experiment [6], in experiment [4] and in experiment [5].

Take `CCCC1COC(Cn2cncn2)(c2ccc(Cl)cc2Cl)O1` (centres undefined): the half-maximal activity concentration (AC50) was 6.32 µM (active) in experiment [2], 79.7 µM (active) in experiment [8] and 9.51 µM (active) in experiment [4]. The result in experiment [7] was inactive.

Take `CCOP(=S)(OCC)SCn1c(=O)oc2cc(Cl)ccc21`: the results for the AC50 in experiment [2], in experiment [7] and in experiment [8] were 0.36 µM (active), 2.18 µM (active) and 67.4 µM (active), respectively. The compound was classed as inactive in experiment [4].

As for `COC(=O)N(OC)c1ccccc1COc1ccn(-c2ccc(Cl)cc2)n1`, the compound was called inactive in experiment [6], in experiment [3], in experiment [4] and in experiment [5].

With `N#Cc1cc(Br)c(O)c(Br)c1`, the compound was classed as inactive in experiment [2], in experiment [1], in experiment [4] and in experiment [5].

With `COc1cnc(OC)n2nc(NS(=O)(=O)c3c(OCC(F)F)cccc3C(F)(F)F)nc12`, the concentration at half-maximal activity (AC50) in experiment [2] is 0.121 µM (active). The outcome in experiment [3] and in experiment [5] was inactive.

Consider `Cc1ccc(-c2c(Cl)nc(C#N)n2S(=O)(=O)N(C)C)cc1`, for which the compound was classed as inactive in experiment [6], in experiment [4] and in experiment [5]. In addition, the half-maximal activity concentration (AC50) in experiment [2] was 0.105 µM (active).

Consider `COC(=O)C(C)Oc1ccc(Oc2ccc(Cl)cc2Cl)cc1` (centres undefined), for which the call in experiment [6], in experiment [4] and in experiment [5] was inactive. Also, in experiment [2], the AC50 is 3.97 µM (active) and 4.59 µM (active).

Consider `CCCN(CCC)c1c([N+](=O)[O-])cc(S(N)(=O)=O)cc1[N+](=O)[O-]`, for which the compound was called inactive in experiment [6], in experiment [7], in experiment [3], in experiment [4] and in experiment [5]. Further, the concentration at half-maximal activity (AC50) in experiment [8] is 27.1 µM (active) [middle of 5 runs].
